# Values without a mark were called inactive.
# System: Plasmodium falciparum NF54-HGL (transmission to Anopheles stephensi)
# Assay: percentage of barcode signal found in uninfected mosquitoes (transmission-blocking activity); higher = stronger blocking of transmission to mosquito, active = 80 or more
# Details: 10 µM; gametocyte preincubation time 24 h; readout time post-feed 8 days
# Protocol: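 The mixture was fed to Anopheles stephensi in 96-well plates as blood meals tagged with DNA-barcoded Asaia bacteria. Eight days later, mosquitoes were classed infected or uninfected by luminescence (mean + 5 SD of unfed controls). Barcodes were quantified by Luminex MagPlex-TAG in the pooled uninfected and infected Asaia cultures, background-corrected, and the score is % of barcode signal in uninfected mosquitoes = 100*Iu/(Iu+Ii).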
row,Compound,percentage of barcode signal found in uninfected mosquitoes
1,O=C(NCc1nnc2n1CCCCC2)c1ccc(-c2ccc(F)cc2)o1,-11%
2,O=C(NC1CC1)c1ccc(N2CCOc3ccc(Cl)cc32)s1,49.7%
3,COc1ccc(N(CCc2cccc(C)n2)C(=O)C2CCCCC2)cc1,29.5%
4,CC(=O)Nc1ccc(NC(=O)c2cc(-c3cc(Cl)ccc3O)[nH]n2)cc1,27.4%
5,Cc1noc(C)c1C(=O)N1CCCC(c2[nH]c3c(C)cccc3c2-c2ccncc2)C1 (stereo not drawn),69.1%
6,O=C(Nc1ccc(N2CCNCC2)cc1)c1ccn2ncc(-c3cccc(Cl)c3)c2n1,81.5% (active)
7,O=C(c1[nH]nc2c1CCCC2)N1CCN(Cc2ccc3c(c2)OCO3)CC1,9.05%
8,C[C@]1(O)C[C@@H](c2nc(-c3ccc4ccc(-c5ccccc5)nc4c3)c3c(N)nccn32)C1,80.6% (active)
9,O=C(COc1cccc(F)c1)Nc1nc(-c2ccccn2)cs1,38.7%
10,CNc1snc(C)c1C(=O)NCCOc1ccc(OC)cc1,25.3%
11,CC(C)C(NC(=O)Cc1cccc2ccccc12)C(=O)Nc1cccc(C#N)c1 (stereo not drawn),53.4%
12,CCOC(=O)NC(=O)c1ccsc1NC(=O)c1nc2ccccc2s1,-0.298%
13,CC1CC1C(=O)NC1CCN(CC2(c3ccccc3)CCCCC2)CC1 (stereo not drawn),97.6% (active)
14,CC1COC2(CCN(c3nc(=O)c4cc(C(F)(F)F)cc([N+](=O)[O-])c4s3)CC2)O1 (stereo not drawn),26.7%
15,CCOc1ccccc1C(=O)Nc1cccc(-c2nc3ncccn3c2C)c1,78.8%
16,CC(C(=O)Nc1ccc2oc(-c3ccncc3)nc2c1)c1ccccc1 (stereo not drawn),-6.05%
17,CC(C)C(C(=O)Nc1ccc(S(=O)(=O)N(C)C)cc1)c1ccc(Cl)cc1 (stereo not drawn),49.7%

# Same assay, conditions: 20 µM; gametocyte preincubation time 24 h; readout time post-feed 8 days
row,Compound,percentage of barcode signal found in uninfected mosquitoes
1,FC(F)(F)c1cccc(-c2nc3c(NCc4ccncc4)nccc3[nH]2)c1,2.48%
2,COc1ccc(-c2nnc3ccc(-c4cccc(C(C)C)c4)cn23)cc1OC,47.3%
3,CCCCN(CCCC)c1c(C#N)cc(S(=O)(=O)Nc2ccccc2)cc1C#N,10.5%
4,Cc1ccc(NC(=O)c2cc(S(=O)(=O)NC(C)(C)C)ccc2C)nc1,20.2%
5,c1ccc(-c2nc(NC3CCCCC3)cc(C3CC3)n2)nc1,99.2% (active)
6,Cc1ccc(S(=O)(=O)Nc2ccc(CN3CCN(C(=O)c4cccc(C#N)c4)CC3)cc2)cc1,0.0235%
7,Nc1ncc(Br)cc1-c1nc2cc(Cl)cnc2[nH]1,21.4%
8,OC[C@H]1O[C@@H](n2c3ccc(Cl)cc3c3c(-c4cc5ccccc5o4)ncnc32)C(O)[C@H]1O (stereo partly drawn),8.88%
9,CNC(=O)CNc1nc(-c2ccccn2)nc2scc(-c3ccccc3)c12,69.6%
10,O=C1[C@@H](Oc2ccccc2)[C@@H](c2ccc(Cl)cc2)N1CCn1cnc2c(NCc3ccccc3)ncnc21,1.2%
11,Cc1ccc(-c2nc(CN(Cc3ccccn3)C(C)C)cs2)o1,81.4% (active)
12,Nc1ccc(C(=O)Nc2ccc(-c3nc4ccccc4o3)cc2)cc1,-0.842%
13,O=C(C1CCN(c2cc(-n3cccc3)ncn2)CC1)N1CCc2ccccc2C1,26.4%
14,C[C@H](C(N)=O)N1CCCC[C@H]1c1ccc(OCc2cccc(F)c2)cc1,25%
15,NCCC(O)C(=O)N[C@@H]1C[C@H](N)[C@@H](OC2O[C@H](CN)[C@@H](O)[C@H](O)[C@H]2O)[C@H](O)C1OC1O[C@H](CO)[C@@H](O)[C@H](N)[C@H]1O (stereo partly drawn),37.6%
16,O=[N+]([O-])c1cn2c(n1)OC[C@@H](OCc1ccc(OC(F)(F)F)cc1)C2,17%
17,CC(=O)N(CCN(C(=O)c1ccc(F)cc1)c1ccccc1)c1ccccc1,1.19%
18,Cc1cc(NC(=O)c2ccc(Oc3ccc(Cl)cc3O)o2)no1,33%
19,Cc1cc(Nc2ccc(C(F)(F)F)cc2)n2ccnc2n1,-1.06%
20,c1cc(C2=NCCN2)cc(-c2cc(-c3ccc(C4=NCCN4)cc3)no2)c1,50%
21,C[C@H]1COc2c(N3CCN(C)CC3)c(F)cc3c(=O)c(C(=O)O)cn1c23,-1.12%

# Source: the supplement of paper PMC8726507
